Data as given in PubChem BioAssay AID651601 (Sanford-Burnham Center for Chemical Genomics, 2012).
Calls of active or inactive are those of the source.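 How the source made its calls: active means CXCR6 mean IC50 below 15 µM, and neither CCR6 nor CXCR5 mean IC50 under five times that; inactive means the rest.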

target: C-X-C chemokine receptor type 6 (Homo sapiens) (UniProt O00574); test: antagonist selectivity across CCR6, CXCR5 and CXCR6 – cell-based, CHO-K1 PathHunter beta-arrestin, luminescence, selectivity assay for CXCR6 antagonist project, profiling panel (AID 651601); conditions: antagonist mode, mean of runs
Sequence (O00574 whole entry, looked up): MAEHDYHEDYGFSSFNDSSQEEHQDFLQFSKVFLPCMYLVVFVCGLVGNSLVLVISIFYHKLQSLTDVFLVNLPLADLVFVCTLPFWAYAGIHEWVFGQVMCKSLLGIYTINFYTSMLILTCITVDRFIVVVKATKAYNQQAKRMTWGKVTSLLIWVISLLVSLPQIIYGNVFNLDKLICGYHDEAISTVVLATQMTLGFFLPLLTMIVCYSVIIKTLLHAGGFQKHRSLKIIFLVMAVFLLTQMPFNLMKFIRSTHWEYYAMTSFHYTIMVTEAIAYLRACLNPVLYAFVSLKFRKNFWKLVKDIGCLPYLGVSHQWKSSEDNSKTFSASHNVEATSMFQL

| Structure (SMILES) | outcome |
| --- | --- |
| O=C(CN1C2CCCC1CC(NC(=O)c1ccccc1)C2)Nc1ccccc1C(F)(F)F (stereo unspecified) | inactive |
| O=C(CN1C2CCCC1CC(NC(=O)c1ccccc1)C2)Nc1ccccc1 (stereo unspecified) | inactive |
| COc1cccc(C(=O)NC2CC3CCCC(C2)N3CC(=O)Nc2ccccc2C(F)(F)F)c1 (stereo unspecified) | inactive |
| COc1cc(C(=O)NC2CC3CCCC(C2)N3CC(=O)Nc2ccccc2)cc(OC)c1OC (stereo unspecified) | active |
| CN(C)c1ccc(NC(=O)CN2C3CCCC2CC(NC(=O)c2ccccc2)C3)cc1 (stereo unspecified) | inactive |
| COc1cccc(C(=O)NC2CC3CCCC(C2)N3CC(=O)Nc2ccc(N(C)C)cc2)c1 (stereo unspecified) | inactive |
